This note sets out measurements from PubChem BioAssay (Tox21).

Experiment [1] in a line: qHTS RealTime-Glo MT Cell Viability Assay in HEK293 cells - 24 hour (AID 1224886). Further: nearly all actives have a fitted effect of over 50% in size. Further: potency means the concentration at half of the fitted maximal effect. On activity change, negative = cytotoxicity: top concentration of the series differs between compounds. Summed up: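 Assay medium contained NanoLuc luciferase plus cell-permeant prosubstrate, added with HEK293 cells at 600 cells/well. After 5 h at 37 C/5% CO2 compounds were added; plates stayed at 37 C for 40 h with serial luminescence reads.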
A general note: Quantitative high-throughput screening tests each substance at several concentrations.

Experiment [2] can be described thus: qHTS RealTime-Glo MT Cell Viability Assay in HEK293 cells - 8 hour (AID 1224887). Further: nearly all actives have a fitted effect of over 50% in size. Further: potency means the concentration at half of the fitted maximal effect. On activity change, negative = cytotoxicity: top concentration of the series differs between compounds. Summed up:
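Nonlytic bioluminescent viability monitoring. HEK293 at 600 cells/well with reagent; 5 h settle; compound transfer by pintool; plates held at 37 C and read at set time points.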

Experiment [3] can be described thus: A CellTox Green Cytotoxicity Assay to monitor cytotoxicity in HepG2 cells - 8 hour (AID 1224890). Further: nearly all actives have a fitted effect of over 45% in size. Summed up:
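Real-time, homogeneous cytotoxicity readout: dead-cell DNA staining by CellTox Green in HepG2 monolayers, fluorescence measured at timed intervals up to 40 h of continuous compound exposure.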

Experiment [4] is described as follows: qHTS assay to identify small molecule antagonists of the androgen receptor (AR) signaling pathway using the MDA cell line in the presence of 0.5 nM R1881 - cell viability counter screen (AID 1259242). Further: nearly all actives have a fitted effect of over 45% in size. In a few lines:
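Cytotoxicity toward MDA-kb2 cells is measured by CellTiter-Fluor live-cell protease fluorescence after 16 hr compound exposure at 37C in the presence of 0.5 nM R1881 stimulator.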

The target in experiment [5] is Androgen receptor (Homo sapiens) (UniProt P10275). Nature of the experiment: qHTS assay to identify small molecule antagonists of the androgen receptor (AR) signaling pathway using the MDA cell line in the presence of 0.5 nM R1881 (AID 1259243). Further: nearly all actives have a fitted effect of over 50% in size. Summed up:
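Steps: seed MDA-kb2 cells, incubate 5 hr at 37C; pin-transfer compounds in DMSO; add R1881 to 0.5 nM final; incubate 16 hr; add ONE-Glo, wait 30 min at room temperature; read luminescence.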

A short description of experiment [6]: qHTS assay to identify small molecule antagonists of the estrogen receptor alpha (ER-alpha) signaling pathway using the BG1 cell line in the presence of 0.1 nM 17-beta-estradiol - cell viability counter screen (AID 1259241). Further: nearly all actives have a fitted effect of over 40% in size. In a few lines:
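In this screen, hormone-deprived VM7Luc4E2 cells were seeded at 4,000 per well, dosed with compound and 0.1 nM estradiol final, and incubated 22 hr at 37C and 5% CO2; fluorogenic live-cell protease signal reported viability.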

Experiment [7] deals with Estrogen receptor (Homo sapiens) (UniProt P03372). Description: qHTS assay to identify small molecule antagonists of the estrogen receptor alpha (ER-alpha) signaling pathway using the BG1 cell line in the presence of 0.1 nM 17-beta-estradiol (AID 1259244). Further: nearly all actives have a fitted effect of over 50% in size. Further: potency means the concentration at half of the fitted maximal effect. In a few lines: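 After 5 days in hormone-depleted medium (charcoal-stripped serum, no phenol red), VM7Luc4E2 cells were seeded, incubated 24 h, then co-treated with compound and 0.1 nM (final) estradiol for 22 h before luminescence detection.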

Experiment [8] is described as follows: qHTS RealTime-Glo MT Cell Viability Assay in HepG2 cells - 0 hour (AID 1224889). Further: nearly all actives have a fitted effect of over 50% in size. Summed up:
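qHTS, HepG2, 600 cells/well, RealTime-Glo (NanoLuc + prosubstrate) added with cells; 5 h preincubation; DMSO compound addition; 37 C; luminescence at 0/8/16/24/32/40 h.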

The nature of experiment [9]: A CellTox Green Cytotoxicity Assay to monitor cytotoxicity in HEK293 cells - 16 hour (AID 1224888). Further: nearly all actives have a fitted effect of over 35% in size. In a few lines:
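Cytotoxicity was tracked continuously in HEK293 cells by a DNA-binding dye excluded from viable cells. Compounds were transferred in DMSO 5 h after seeding; fluorescence was recorded at intervals up to 40 h.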

Experiment [10] in a line: qHTS assay to identify small molecule phospholipidosis (PLD) inducers (AID 1259344; active means well fitted curve in the direction sought with a large enough effect; an effect the other way counts as inactive or inconclusive). In a few lines:
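Quantitative HTS in HepG2: compound plus LipidTOX Red dye for 24 h, paraformaldehyde fixation with Hoechst 33342, widefield high-content imaging; amiodarone as positive and DMSO as negative control.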

“And” between values parts separate entries of the source, which are not always exact repeats. Identical values can stand only once. Results filed as inconclusive are left out. Some compounds were tested as several samples or in several runs, with calls that do not always agree. The source made the active and inactive calls. Unless noted, the call rests on the fitted dose curve; in most records, active means well fitted curve in the direction sought with a large enough effect in the repeat runs; inconclusive means weak or mixed curves; inactive means no such curve, though single readings can be large; an effect the other way counts as inactive or inconclusive.
On the % scale 0 is the no-effect control and ±100 the full control effect.

Chain of Androgen receptor (Homo sapiens) (P10275 whole entry, looked up): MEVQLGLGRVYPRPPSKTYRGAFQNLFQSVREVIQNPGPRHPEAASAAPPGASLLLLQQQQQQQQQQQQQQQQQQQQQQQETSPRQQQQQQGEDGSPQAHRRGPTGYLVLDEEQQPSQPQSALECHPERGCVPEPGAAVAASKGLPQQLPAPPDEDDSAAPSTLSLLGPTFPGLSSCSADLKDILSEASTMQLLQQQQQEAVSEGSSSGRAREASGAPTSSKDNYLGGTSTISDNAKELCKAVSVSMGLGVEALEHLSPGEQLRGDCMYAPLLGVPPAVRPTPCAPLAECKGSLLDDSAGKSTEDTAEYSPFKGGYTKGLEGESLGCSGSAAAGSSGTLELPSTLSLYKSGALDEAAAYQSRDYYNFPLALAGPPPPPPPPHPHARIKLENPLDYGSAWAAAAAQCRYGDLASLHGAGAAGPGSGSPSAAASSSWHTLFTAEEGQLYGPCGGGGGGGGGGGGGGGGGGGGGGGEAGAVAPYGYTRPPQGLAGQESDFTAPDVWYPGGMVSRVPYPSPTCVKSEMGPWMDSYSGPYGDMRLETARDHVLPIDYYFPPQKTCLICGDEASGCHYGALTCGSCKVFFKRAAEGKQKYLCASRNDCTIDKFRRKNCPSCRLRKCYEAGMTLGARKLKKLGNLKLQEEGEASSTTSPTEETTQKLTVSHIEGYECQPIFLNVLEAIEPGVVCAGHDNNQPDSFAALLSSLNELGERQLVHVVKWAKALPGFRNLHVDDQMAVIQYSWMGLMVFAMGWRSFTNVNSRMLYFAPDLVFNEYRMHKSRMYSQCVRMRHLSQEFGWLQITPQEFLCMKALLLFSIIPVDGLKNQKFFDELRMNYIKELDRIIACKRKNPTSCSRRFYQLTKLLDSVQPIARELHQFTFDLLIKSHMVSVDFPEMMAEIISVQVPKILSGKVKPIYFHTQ
Chain of Estrogen receptor (Homo sapiens) (P03372 whole entry, looked up): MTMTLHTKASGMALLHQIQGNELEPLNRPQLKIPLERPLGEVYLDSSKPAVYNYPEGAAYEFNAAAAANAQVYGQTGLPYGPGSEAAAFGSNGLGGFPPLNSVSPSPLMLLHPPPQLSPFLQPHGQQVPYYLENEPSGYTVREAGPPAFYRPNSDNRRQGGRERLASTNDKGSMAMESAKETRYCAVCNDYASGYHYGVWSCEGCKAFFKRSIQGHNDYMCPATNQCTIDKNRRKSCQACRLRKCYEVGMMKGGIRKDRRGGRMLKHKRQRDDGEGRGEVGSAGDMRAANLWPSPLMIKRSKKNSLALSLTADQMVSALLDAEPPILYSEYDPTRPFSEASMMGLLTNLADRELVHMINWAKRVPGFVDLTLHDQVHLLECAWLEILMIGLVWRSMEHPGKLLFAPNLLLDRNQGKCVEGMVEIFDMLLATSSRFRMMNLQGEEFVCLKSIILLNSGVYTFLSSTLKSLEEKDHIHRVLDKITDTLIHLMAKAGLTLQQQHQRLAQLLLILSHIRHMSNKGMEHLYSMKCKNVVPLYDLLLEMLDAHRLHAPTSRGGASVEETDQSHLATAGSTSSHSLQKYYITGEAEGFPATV

For the compound `CCCCCCCCCCCCOCCO`, the Potency entry in experiment [1], in experiment [2], in experiment [3] and in experiment [5] was “inactive” in each case. Moreover, in experiment [4], the result was inactive.

In the case of `Cc1cccc(O)c1`, the Potency entry in experiment [1], in experiment [2], in experiment [3], in [6] and in experiment [7] was “inactive” in each case. The outcome in [4] was inactive.

Turning to `Cc1ccc(S(N)(=O)=O)cc1`, the Potency entry in experiment [1], in experiment [2] and in experiment [8] was “inactive” each time. Also, the outcome in [4] was inactive.

Consider `CC(C)(N)CO`, for which the Potency result in experiment [1], in experiment [2], in experiment [3], in experiment [6] and in experiment [7] was “inactive” in each case. The outcome in experiment [4] was inactive.

With `C=CCOC(=O)c1ccccc1C(=O)OCC=C`, the Potency result in experiment [1], in [2], in [8], in [3] and in [7] was “inactive” each time. For the same compound, in experiment [4], the result was inactive.

As to `CCCCCCCCCCCCc1ccccc1`, the Potency result in experiment [1], in experiment [2], in experiment [8] and in [3] was “inactive” each time. For the same compound, the outcome in experiment [4] was inactive.

In the case of `O=c1[nH]nnc2ccccc12`, the Potency entry in experiment [1], in [2], in experiment [8] and in [6] was “inactive” each time. Also, the outcome in experiment [4] was inactive.

As for `O=P(OC(CCl)CCl)(OC(CCl)CCl)OC(CCl)CCl`, in experiment [1], the Potency was 24.4 µM (active). Also, the result in experiment [9] and in [4] was inactive.

`Fc1ccc(Br)cc1`: the Potency result in experiment [1], in experiment [2], in [8] and in experiment [7] was “inactive” in each case. Also, the outcome in experiment [4] was inactive.

With `O=C(O)c1ccc2c(c1)C(=O)OC2=O`, the Potency entry in [1], in [2], in experiment [8], in [6], in experiment [5] and in experiment [7] was “inactive” each time. Besides, the outcome in [4] was inactive.

In the case of `COCCCOc1ccnc(CS(=O)c2nc3ccccc3[nH]2)c1C` (stereo unspecified), the Potency was 10.9 µM (active) and inactive in experiment [1]; 19.4 µM (active) and inactive in experiment [2]. The Potency result in experiment [8], in experiment [3] and in experiment [6] was “inactive” in each case. In addition, the result in experiment [4] and in experiment [10] was inactive.

With `O=C(OCCOCCOC(=O)c1ccccc1)c1ccccc1`, the compound was classed as inactive in [9] and in [4]. For the same compound, the Potency entry in [8], in experiment [3], in experiment [6] and in [7] was “inactive” each time.

`CCc1ccc(CCOc2ccc(CC3SC(=O)NC3=O)cc2)nc1` (stereo unspecified): the Potency entry in [1], in experiment [2] and in experiment [3] was “inactive” each time. Moreover, the result in experiment [4] and in [10] was inactive. For the same compound, in experiment [7], the Potency was 54.5 µM (active) and inactive.

For the compound `CC[C@H](C)C(=O)O[C@H]1C[C@@H](C)C=C2C=C[C@H](C)[C@H](CC[C@@H]3C[C@@H](O)CC(=O)O3)[C@H]21`, the Potency result in experiment [1], in experiment [2], in experiment [8] and in [7] was “inactive” throughout. For the same compound, the outcome in experiment [4] and in experiment [10] was inactive.

Turning to `CC(=O)OCC(=O)[C@@]12N=C(C)O[C@@H]1C[C@H]1[C@@H]3CCC4=CC(=O)C=C[C@]4(C)[C@H]3[C@@H](O)C[C@@]12C`, the Potency result in [1], in experiment [2], in [8] and in experiment [7] was “inactive” in each case. In addition, the result in experiment [4] and in [10] was inactive.

Take `c1ccc(OCCOc2ccccc2)cc1`: the Potency result in [1], in [2], in experiment [8], in experiment [6] and in experiment [7] was “inactive” in each case. In addition, in experiment [4], the outcome was inactive.

With `C#C[C@]1(O)CC[C@H]2[C@@H]3CCC4=CC(=O)CC[C@@H]4[C@H]3CC[C@@]21C`, the Potency entry in experiment [1], in [2], in experiment [6] and in [7] was “inactive” throughout. For the same compound, the result in experiment [4] and in [10] was inactive.

As to `O=C(O)c1ccc(C(=O)O)cc1`, the Potency entry in [1], in [2] and in [6] was “inactive” each time. In experiment [4], the outcome was inactive.

Take `Nc1ccccc1[N+](=O)[O-]`: the Potency entry in experiment [1], in experiment [2] and in experiment [6] was “inactive” each time. Besides, the outcome in [4] was inactive.

As for `CC(=O)Nc1cccc(O)c1`, the Potency result in experiment [1], in experiment [2], in experiment [8], in [3] and in experiment [7] was “inactive” throughout. Also, the outcome in experiment [4] and in experiment [10] was inactive.

For the compound `C=C(C)C(=O)Nc1ccc(Cl)c(Cl)c1`, the Potency in experiment [1] was 19.7 µM (active) and 21.8 µM (active); in experiment [7], 69.3 µM (active). Further, the Potency entry in experiment [8], in experiment [3] and in [6] was “inactive” each time. For the same compound, the outcome in experiment [4] was inactive.

As to `c1c[nH]cn1`, the Potency result in [1], in [2] and in [7] was “inactive” throughout. Also, the outcome in experiment [4] was inactive.

As to `CCCCCOC(C)=O`, the Potency entry in experiment [1], in experiment [2], in experiment [8], in [3], in experiment [6] and in experiment [7] was “inactive” in each case. In addition, the result in [4] was inactive.

Take `CCCCC(CC)CO` (stereo unspecified): the Potency entry in experiment [1], in experiment [2] and in experiment [8] was “inactive” each time. Besides, the outcome in [4] was inactive.

For `O=C1CCC(N2C(=O)c3ccccc3C2=O)C(=O)N1` (stereo unspecified), the Potency result in experiment [1], in experiment [2], in [8], in experiment [3] and in experiment [6] was “inactive” in each case. The outcome in experiment [4] and in experiment [10] was inactive.

For `CN(C)CCCN`, the Potency entry in experiment [1], in experiment [2], in experiment [6] and in [7] was “inactive” throughout. For the same compound, the result in experiment [4] was inactive.

For `OC[C@H]1O[C@@](CO)(O[C@H]2O[C@H](CO)[C@@H](O)[C@H](O)[C@H]2O)[C@@H](O)[C@@H]1O`, the outcome in [9], in [4] and in [10] was inactive. The Potency result in experiment [3], in [6] and in [7] was “inactive” in each case.

`CCOC(=O)NNc1nncc2ccccc12`: the Potency entry in experiment [1], in experiment [2], in experiment [6] and in experiment [7] was “inactive” in each case. In experiment [4], the outcome was inactive. For the same compound, the PLD induction in experiment [10] is -1.23% [at 7.66 µM] (inactive).

As for `CC(C)(C)[C@@H](O)[C@@H](Cc1ccc(Cl)cc1)n1cncn1`, the Potency entry in [2] and in experiment [3] was “inactive” each time. The outcome in experiment [9] and in experiment [4] was inactive.

As to `CCN(CC)CCCC(C)Nc1ccnc2cc(Cl)ccc12` (stereo unspecified), the activity change, negative = cytotoxicity in experiment [1] was -16.8% [at 6.97 µM] (inactive); in experiment [2], -9.86% [at 6.97 µM] (inactive); in [8], 3.19% [at 6.97 µM] (inactive) and -4.4% [at 15.8 µM] (inactive). Moreover, in [3], the cytotoxicity increase was 3.33% [at 6.97 µM] (inactive) and 10.4% [at 15.8 µM] (inactive). Also, the viability change, negative = cytotoxic in experiment [4] is -8.89% [at 8.39 µM] (inactive). In addition, the activity change, negative = inhibition in experiment [7] is 35.5% [at 8.39 µM] (inactive) and -0.903% [at 19 µM] (inactive). In addition, the result in [10] was inactive.

Turning to `CCCCCCCCC/C=C/CC1CC(=O)OC1=O` (stereo unspecified), the Potency result in experiment [1], in [2], in experiment [8] and in experiment [6] was “inactive” throughout. Besides, the outcome in [4] was inactive.

As for `CCCCCCCCCCCCCCCO`, the Potency result in [1], in experiment [2], in experiment [3] and in experiment [6] was “inactive” each time. For the same compound, the outcome in experiment [4] was inactive.

In the case of `O=C(O)[C@H](O)[C@@H](O)[C@H](O)[C@H](O)CO`, the Potency entry in [1], in experiment [2], in experiment [3] and in [6] was “inactive” in each case. The result in [4] and in [10] was inactive.

As for `N[C@@H](Cc1cc(I)c(Oc2cc(I)c(O)c(I)c2)c(I)c1)C(=O)O`, the Potency result in [1] and in [2] was “inactive” throughout. Further, the result in experiment [4] and in [10] was inactive.
